# From PubChem
# Sampled rows, rich in hits. Any-hit rate of the full collection: about 1.5%.
# Akt phos inh: Akt phosphorylation inhibition | activity change, % for hits at 50 µM | Neuro2A IGF-stimulated pAkt S473 HTRF, 20 min; stronger effect = lower value | 0.32% of 360,000 active | AID 651550; in the data active = activity change below about -80%; inconclusive = mostly about -51% to -80%
#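 Single-point screen (50 µM final compound) in Neuro2A cells stimulated 20 min with 6 nM IGF at 37 deg C. After lysis, Ser473-phosphorylated Akt read by HTRF (ex 330 nm, em 615/665 nm) as the 665/615 ratio.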
# TCR activator: activates T cell receptor signaling; primary human leukocytes, anti-CD3, IL-2 HTRF, 48 h; 330,000 tested, under 10 active; AID 504894; Potency, µM (top dose mostly 9.22 µM), actives largely listed as activators
#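 1) Mix primary human leukocytes, a-CD3 beads and compound. 2) Incubate 48 hr. 3) Add HTRF IL-2 reagents (a-IL-2-K, a-IL-2-d2).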
# BRCA1 expr act: activators of BRCA1 expression; 1.1% of 380,000 active; Potency, µM (series often up to 46.1 µM), most hits filed as activators; AID 624202; MCF7-BRCA1-FFLuc reporter, luminescence, 48 h; response scale: scaled: vehicle 0%, 10 µM genistein 100%; also: nearly all actives have a fitted effect of over 80% in size
#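 Compounds are tested at multiple concentrations on MCF7 BRCA1-luciferase reporter cells seeded at 2000 per well; after 48 h, a single luminescence end-point is taken and curves fitted to the normalized data.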
# PINK1 modulator: changes PINK1 expression | 0.2% of 410,000 active | Potency, µM (titrated, usually from 76.6 µM), usual class: activators | PINK1 immunofluorescence, high-content cytometry, 24 h; active = well fitted activation curve with a large enough effect; inconclusive = small, poorly fitted or top-dose-only effect; cell line not stated here; also: nearly all actives have a fitted effect of over 65% in size
#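 PINK1 protein level read as immunofluorescence by microplate cytometer in a fixed, stained stable cell line after 24 h exposure to five compound concentrations, with CCCP as control.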
# Numbers stand for hits; – = inactive; ? = inconclusive; · = no result given. Unless noted, calls follow the shape of the dose curve; as a rule, active = well fitted curve in the direction sought with a large enough effect; inconclusive = small, poorly fitted or top-dose-only effect, or another doubt; inactive = no such curve, though single readings can be large; an effect the other way counts as inactive or inconclusive.
SMILES,Akt phos inh,TCR activator,BRCA1 expr act,PINK1 modulator
C=CCNC(=O)c1c(N)n(Cc2ccco2)c2nc3ccccc3nc12,-99%,–,–,–
CCOP(=S)(OCC)SCn1c(=O)oc2cc(Cl)ccc21,·,·,·,–
COc1ccccc1CN1CC[C@@]2(CCCN(C(=O)Oc3ccccc3)C2)C1,·,·,·,–
Cc1ccc(NC(=O)OC(C)CNC(=O)Oc2cccc(C)c2)cc1 (stereo not given),–,–,11µM,–
O=c1c2ccccc2nc(/C=C/c2ccc([N+](=O)[O-])o2)n1-c1ccc(O)cc1,–,–,–,40µM
CN(CC(=O)N1CCc2ccccc21)S(=O)(=O)c1cccs1,–,–,4µM,–
O=C(O)CCC1NCC2CC1CN1CCCCC21 (stereo not given),·,·,·,–
Oc1ccc(-c2cccnc2)cc1CNC1CN2CCC1CC2 (stereo not given),·,·,·,–
O=[N+]([O-])c1ccc(NCc2ccccc2)c2nonc12,–,–,–,40µM
O=c1c2ccccc2nc(CSc2ncnc3nc[nH]c23)n1-c1ccccc1Cl,–,–,–,–
O=C(Nc1ccc(Cl)cc1)Nc1ccc(Cl)c(Cl)c1,–,–,–,?
Cc1[nH]n(-c2ccccc2)c(=O)c1C(c1ccc([N+](=O)[O-])cc1)c1c(C)[nH]n(-c2ccccc2)c1=O,–,–,–,40µM
O=C(Oc1ccccc1)N1CCC[C@@]2(CCN(Cc3nccs3)C2)C1,·,·,·,–
Cc1nn(CC(C)C)c(Cl)c1C(=O)NC1CCC(C)CC1 (stereo not given),–,–,3.2µM,–
Clc1ccccc1CNc1nc2ccccc2n2cnnc12,–,–,–,?
CCC(=NCCN1CCOCC1)c1c(O)n(-c2ccccc2C)c(=O)[nH]c1=O,-122%,–,–,–
CCOC(=O)N(c1ccccc1)P1(=S)OCCO1,-110%,–,–,–
Cc1nc2ccc(NC(=O)c3ccc(Cl)s3)cc2s1,–,–,3.5µM,–
CCN(CCNc1ccc([N+](=O)[O-])c2cccnc12)S(=O)(=O)c1ccccc1,–,–,–,40µM
c1ccc(CN2CCc3nc4ccccc4cc3C2)cc1,–,–,10µM,–
COc1ccc(C2SCC(=O)Nc3c2c(=O)[nH]n3C2CCCCC2)cc1 (stereo not given),-105%,–,–,–
COc1cccc(NC(=O)N2CCC3(CC2)OCCO3)c1,–,–,11µM,–
Cc1ccc(NC(=O)c2ncn(CC(=O)NCc3ccc4c(c3)OCO4)n2)cc1C,–,–,11µM,–
O=C(Oc1ccccc1)N1CCC[C@@]2(CCN(Cc3ccccc3)C2)C1,·,·,·,–
CC(C)c1ccc2c(c1O)CCC1C3=C(CC[C@]21C)C(=O)OC3 (stereo not given in full),·,·,·,–
SMILES,Akt phos inh,TCR activator,BRCA1 expr act,PINK1 modulator
CC1(C)C(=O)[C@@H]2OC2[C@@]2(C)C1CC(O)[C@]1(C)C2CC[C@@]2(C)C(c3ccoc3)OC(=O)C3OC312 (stereo not given in full),·,·,·,–
O=c1c2ccccc2nc(CSc2ncnc3nc[nH]c23)n1-c1ccccc1,-84%,–,–,–
CCC12C=CCN3CCC4(c5ccc(OC)cc5N(C)C4[C@@](O)(C(=O)OC)C1OC(C)=O)C32 (stereo not given in full),·,·,·,–
Cc1ccc(-n2c(=O)[nH]c3ccccc3c2=O)cc1[N+](=O)[O-],–,·,11µM,–
O=[N+]([O-])c1ccc(N2CCCCCC2)c2nonc12,–,–,–,40µM
Cc1nc(-c2ccc(Cl)cc2)sc1C1(C)CC(c2ccccc2)=NO1 (stereo not given),–,–,11µM,–
CCOc1cccc(=NC2CCCCC2)c2c(C)n(C)c(C)c12,–,–,–,16µM
O=c1[nH]c(=O)n(-c2ccc(F)cc2)c(O)c1C=Nc1ccccc1N1CCCC1,–,–,–,35µM
CN1C(=O)C(Cc2ccc(OCc3ccccc3)cc2)C(=O)N(C)C1=O,–,–,–,–
O=C1NC(=S)NC(=O)C12C(c1ccc(F)cc1)NC(=S)NC2c1ccc(F)cc1 (stereo not given),-118%,–,–,–
CCOc1ccccc1N=C1SCCCN1C,–,–,–,–
O=C(c1ccco1)c1cn(Cc2ccccc2)c2ccccc12,-87%,–,–,–
O=[N+]([O-])c1ccc(NCc2ccc(Cl)cc2)c2ccncc12,–,–,–,–
Cc1c(P(=S)(c2ccccc2)c2ccccc2)[n+]2ccccc2n1CCc1ccccc1,·,·,–,25µM
COc1cc2c(cc1OC)[C@@H]1C(=O)c3ccc(OC)c(CC=C(C)C)c3OC1CO2 (stereo not given in full),·,·,·,20µM
CCOC(=O)c1ccc(-[n+]2c(-c3ccccc3)cc(-c3ccccc3)cc2-c2ccccc2)cc1,–,–,–,?
COc1cc(CC2C(=O)N(C)C(=O)N(C)C2=O)ccc1OCc1ccccc1,–,–,13µM,–
CC(C)CN1CC[C@@]2(CCCN(C(=O)Oc3ccccc3)C2)C1,·,·,·,–
COc1ccc(NC(=O)N2CC3(CCN(C(=O)Oc4ccccc4)CC3)C2)cc1,·,·,·,–
[O-]/[N+](=C/c1cccnc1)c1ccc(Br)cc1,–,–,11µM,–
Cc1cccc(OCCNc2ncccc2[N+](=O)[O-])c1,–,·,11µM,–
CC(=NCCN1CCOCC1)c1c(O)n(-c2ccccc2C)c(=O)[nH]c1=O,–,–,–,–
CN1CCN(c2ncc3ncc(=O)n(C)c3n2)CC1,·,·,·,–
Cc1ccc(-c2ccc(=O)n(CCC(=O)N3CCC4(CC3)OCCO4)n2)cc1,–,–,11µM,–
CN(C)c1ccc(N=O)cc1,·,·,–,–
SMILES,Akt phos inh,TCR activator,BRCA1 expr act,PINK1 modulator
O=[N+]([O-])c1ccc(Cl)c(Cl)c1Cl,–,–,–,–
CC1(C)OC(c2ccccc2)=C/C(=C/C=C2C(=O)NC(=S)NC2=O)O1,–,–,–,?
Clc1ccccc1-c1cncnc1NCCc1cnc[nH]1,·,·,·,–
O=C(Cn1cc(C(=O)c2ccccc2F)c2ccccc21)NCc1ccco1,–,·,–,?
Cc1c(NS(=O)(=O)c2ccccc2)ccc([N+](=O)[O-])c1Cl,–,–,–,16µM
CN1/C(=C\C=C2C(=O)NC(=S)NC2=O)C(C)(C)c2ccccc21,–,–,–,35µM
CN(C)c1ccc(N=Nc2ccccc2)cc1,·,·,10µM,–
COP(=S)(OC)Oc1ccc([N+](=O)[O-])cc1,·,·,·,–
CCOP(=O)(OCC)C(CC)N1CCOCC1 (stereo not given),-118%,–,–,–
CC(C)(C)C(=O)c1cn(CC(=O)NCc2ccco2)c2ccccc12,–,–,5.6µM,–
CCOC(=O)c1ccccc1C(=O)OCC,–,–,–,–
Cc1ccc(C2SCC(=O)Nc3c2c(=O)[nH]n3C2CCOC(C)(C)C2)cc1 (stereo not given),–,–,–,–
CC(C)C[C@H]1CN(CCCC[C@H]2CNC(=O)C(=O)N2CCC2CCCCC2)C(=O)C(=O)N1CCC1CCCCC1,–,·,–,?
CCOP(=S)(OCC)N1CCOCCOCCN(P(=S)(OCC)OCC)CCOCCOCC1,–,–,–,–
